PfHsp90 yeast 2 – inhibits growth of yeast expressing Plasmodium falciparum Hsp90 | S. cerevisiae expressing PfHsp90, BacTiter-Glo ATP, 48 h; yeast lacking PDR1 and PDR3 efflux regulators | inhibition, % at 9.4 µM | 310,000 compounds, 0.32% hits | AID 504621;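 active = every replicate shows inhibition above about 80%, whatever the replicate mean, limit read from the data; inconclusive = mean inhibition reaches the set limit but some replicate falls short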;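 also: 0% = DMSO neutral controls and 100% = 20 µM radicicol positive controls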
tim10-1 inh – growth inhibitors of tim10-1 mutant yeast | S. cerevisiae tim10-1 ts strain growth, BacTiter-Glo, 24 h | 330,000 compounds, 2.2% hits | inhibition, % at 20 µM;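 active = inhibition of at least 40%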;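 also: mutant grown at 25 °C; 0% = DMSO wells with yeast and 100% = wells holding no yeast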
SKKanGAS inh – blocks kanamycin growth of S. pyogenes SKKanGAS strain; inhibition, % at 7.5 µM; 300,000 compounds, 1.3% hits; BacTiter-Glo, 6 h; AID 1662;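 active = mean replicate score, as percent of positive control median, at least 50; inconclusive = mean below 50 but one replicate at or above 50; inactive = mean and every replicate below 50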;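 also: strain carries kanamycin resistance gene driven by streptokinase promoter and grows in 40 µg/ml kanamycin; loss of luminescence reflects streptokinase promoter inhibition or plain growth inhibition; 0% = median of DMSO wells and 100% = positive control at its reference dose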
TIM10 inh – inhibits growth of TIM10 yeast strain | S. cerevisiae TIM10 strain growth, BacTiter-Glo luminescence, 24 h | 330,000 compounds, 1.4% hits | inhibition, % at 10 µM;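 active = inhibition of 40% or more at the single tested concentration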;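 also: wild-type TIM10 isogenic control strain grown at permissive 25 °C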
tim23-1 inh – inhibits growth of tim23-1 mutant yeast. S. cerevisiae tim23-1 growth, BacTiter-Glo luminescence, 24 h. inhibition, % at 20 µM. 330,000 compounds, 1.3% hits;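 active = growth inhibition of the mutant yeast at or above 50%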;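 also: temperature-sensitive mutant grown at 25 °C; plate controls were DMSO-treated mutant yeast for no effect and medium wells lacking yeast for full effect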
tim23-1 confirm – confirmation of tim23-1 mutant yeast growth inhibitors. S. cerevisiae tim23-1 growth, BacTiter-Glo luminescence, 24 h. shares compounds with tim23-1 inh. AID 463218. inhibition, % at 20 µM. 4,400 compounds, 83% hits;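 active = inhibition above about 39% in either of two replicate wells at 20 µM, limit read from the data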;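 also: temperature-sensitive tim23-1 mutant grown at 25 °C; 0% = DMSO wells with yeast and 100% = medium wells without yeast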
* hit, by the source's call; ? = inconclusive; · = no result shown. Sampled rows, rich in hits. Any-hit rate of the full collection: about 4.4%.

SMILES	PfHsp90 yeast 2	tim10-1 inh	SKKanGAS inh	TIM10 inh	tim23-1 inh	tim23-1 confirm
COc1ccc(S(=O)(=O)Nc2ccc3c(c2)C(=O)N([C@H](C)CO)C[C@H](C)[C@@H](CN(C)C(=O)Nc2ccc(C(F)(F)F)cc2)O3)cc1	16.3	7.5	·	3.6	21.4	·
O=C(Cc1ccc(Cl)cc1)Nc1ncc([N+](=O)[O-])s1	-38.9	·	-10.1	·	·	·
O=C(CNC(=O)c1cccs1)N=Nc1c(O)[nH]c2ccc([N+](=O)[O-])cc12	22.8	12.1	6.6	5.6	-1.6	·
CCOc1ccc2nc(NC(=O)c3ccco3)sc2c1	35.7	20.6	12.5	39.9	55.2*	57.1*
C=CCn1c(SCc2cc(=O)n3ccsc3n2)nc2ccccc2c1=O	-62.8	10.8	5.1	5.2	51.3*	56.1*
O=C(NCc1cccnc1)/C(=C\c1ccc(-c2ccc(Br)cc2)o1)S(=O)(=O)c1ccccc1	14.5	38.6	-5.7	34.8	51.5*	63.3*
COc1ccc(/C=C2/C(=O)N(c3ccccc3)N=C2C)cc1Br	-27.9	32.3	3.8	21.0	55.6*	44.6*
C/C=C(/C)C(=O)O[C@@H]1[C@H](OC(C)=O)c2c(ccc3ccc(=O)oc23)OC1(C)C	3.4	27.5	7.6	16.3	40.6	·
Cc1nc(NS(=O)(=O)c2ccccc2C)c2c3c(sc2n1)CCC3	·	31.7	20.9	19.8	52.7*	51.0*
COC(=O)[C@@]1(C)[C@H]2C(=O)N(Cc3ccccc3)C(=O)[C@H]2[C@H]2CN=C(SCc3ccc(Cl)cc3)N21	6.0	23.6	·	18.2	50.8*	29.9
CCOC(=O)/C(C#N)=C/c1ccc(OC)c(OC)c1	-2.0	1.6	-1.6	-0.5	10.7	·
COc1ccc(CNC(=O)C2CC(C)=CCC2C(=O)O)cc1 (stereo unspecified)	-23.8	-3.0	2.1	5.5	5.4	·
N#C/C(=C\c1cc2ccccc2nc1N1CCOCC1)C(=O)Nc1ccc(N2CCOCC2)cc1	10.4	8.0	2.2	18.3	28.8	·
Cc1ccc(S(=O)(=O)N2C(=O)[C@@H]3Cc4ccccc4CN3C2=O)cc1	11.3	23.3	-8.8	13.7	51.4*	41.3*
Cc1cccc(N2C(=O)/C(=C/c3cccnc3)SC2=S)c1	6.3	38.0	-1.4	11.0	58.0*	54.4*
CC(=O)Oc1cccc(N2C(=O)c3cccc4c([N+](=O)[O-])ccc(c34)C2=O)c1	-17.1	33.2	8.8	38.5	50.6*	51.2*
COc1ccc(N2CCC(CNC(=S)Nc3ccc(C)cc3C)C2)cc1 (stereo unspecified)	6.2	7.8	12.3	30.0	52.6*	67.9*
CCOc1cc(/C=N/Nc2ccccc2Cl)ccc1OCC(=O)O	21.0	·	·	·	·	·
COc1ccc(CCNS(=O)(=O)c2c(C)[nH]c(C)c2C(=O)N2CCCCC2)cc1OC	5.6	-5.1	-6.5	13.1	11.7	·
COc1ccccc1C=NN=Cc1ccccc1OC	4.3	·	·	·	·	·
Cc1ccc2occ(/C=N/NC(=O)c3ccccc3O)c(=O)c2c1	14.0	21.7	-3.0	12.5	53.4*	51.2*
O=C(Nc1ccc(Cl)c(NC(=O)c2cccs2)c1)c1ccco1	16.3	26.7	-4.6	9.6	54.7*	48.2*
CCNc1nnc(CCn2nc(C)c(Br)c2C)s1	9.9	25.7	-4.7	6.1	10.7	·
Cc1ccnc(NC(=O)c2ccc3c(c2)C(=O)N(CC(C)C)C3=O)c1	12.6	18.6	10.0	32.5	63.3*	56.7*
CC1=NN(c2ccccc2)C(=O)/C1=C/c1cccs1	23.5	7.1	4.9	20.9	56.9*	52.1*
SMILES	PfHsp90 yeast 2	tim10-1 inh	SKKanGAS inh	TIM10 inh	tim23-1 inh	tim23-1 confirm
Cc1ccc(S(=O)(=O)NN=C2C3CC4CC(C3)CC2C4)cc1	4.3	-17.7	-10.1	-1.4	-3.0	·
NC(=O)C1CN(C(=O)c2nn(Cc3ccccc3)c(=O)c3ccccc23)c2ccccc2O1 (stereo unspecified)	-15.2	8.3	·	1.8	10.2	·
C=CCn1c(-c2ccc(OC)cc2)nc2nc3ccccc3nc21	-99.9	16.5	3.2	14.3	31.8	·
CCOC(=O)C1(Cc2ccccc2)CCN(Cc2ccc3c(c2)OCCO3)CC1	-21.9	20.5	-3.2	-3.1	5.4	·
Cc1cc(S(=O)(=O)NCc2ccccc2)ccc1OCC(=O)N1CCCC1	-35.2	6.9	-0.3	10.5	14.4	·
O=C(Nc1ccc2oc(-c3ccccc3)nc2c1)c1cccnc1	14.7	13.2	7.1	29.5	56.2*	71.0*
CCCCN(C(=O)C1CCN(C(=O)c2ccccc2C)CC1)c1c(N)n(CC(C)C)c(=O)[nH]c1=O	0.4	·	·	·	·	·
Cc1ccc(C(=O)/C=C/C(=O)c2ccc(C)cc2)cc1	17.7	32.1	61.9*	36.1	57.8*	-71.7
CC(C)(C)c1cc(CCC(=O)NN)cc(C(C)(C)C)c1O	·	4.4	6.6	-19.2	8.3	·
Cc1ccc(S(=O)(=O)NC23CC4CC(CC(C4)C2)C3)cc1	-50.0	14.8	·	22.2	50.5*	52.1*
COc1ccc(Nc2nc3ccc(OC)cc3s2)cc1	-4.4	26.2	-3.1	35.8	60.8*	40.0*
O=C(OCn1nnc2ccccc2c1=O)c1ccc(O)cc1	4.2	30.4	-1.0	-7.8	13.4	·
O=C(Nc1ccc(N2CCN(C(=O)c3ccco3)CC2)c(Cl)c1)c1cccs1	16.4	28.2	1.7	19.5	57.8*	52.9*
Cc1sc(NC(=O)c2ccco2)c(C(c2cccnc2)N2CCN(C)CC2)c1C (stereo unspecified)	-0.4	9.7	1.9	-0.6	24.1	·
COc1ccccc1-c1cccc([C@@H]2C[C@H]3[C@@H](CN2)CON3C)c1	4.7	·	·	·	·	·
CC(=O)c1cccc(NC(=S)NC(=O)c2cncc(Br)c2)c1	-14.4	34.3	4.8	15.4	36.4	·
O=C(Nc1ccc(-c2ccc(N3CCCCC3)nn2)cc1)c1ccco1	·	26.7	20.2	30.1	62.8*	66.4*
CC(C)c1ccc(NC(=O)C2CCCCN2S(=O)(=O)c2ccccc2)cc1 (stereo unspecified)	-14.4	17.1	·	18.2	37.4	·
O=c1c2ccccc2nc(-c2cccc(Cl)c2)n1O	-117.7	15.5	-8.3	35.8	59.4*	59.2*
COc1cc(C(=O)OCc2cccc(OC)c2OC)ccc1OCC(=O)N1CCOCC1	-1.1	8.7	·	13.6	13.9	·
CC1(C)CC(=O)C=C(c2cccc(Cl)c2O)C1	-9.3	-0.9	·	17.2	59.5*	53.3*

High-throughput results as filed in PubChem BioAssay.
